Test results taken from the supplement of paper PMC11732987, “Enantioselective OTUD7B fragment discovery through chemoproteomics screening and high-throughput optimisation” (Communications Chemistry, 2025).

How the values were obtained:
Assay in all cases: log2 ratio of Biotin-Ahx-Ub-VS probe labelling (fragment/DMSO); higher = less target engagement (more negative = stronger competition), active = hit call of the paper (q ≤ 0.05, log2 ratio ≤ -1)
Settings in all cases: compound concentration: 200 uM; treatment time: 3 h
USP19 = molecular target: T1, USP19 (UniProt O94966)
T1 sequence (whole entry): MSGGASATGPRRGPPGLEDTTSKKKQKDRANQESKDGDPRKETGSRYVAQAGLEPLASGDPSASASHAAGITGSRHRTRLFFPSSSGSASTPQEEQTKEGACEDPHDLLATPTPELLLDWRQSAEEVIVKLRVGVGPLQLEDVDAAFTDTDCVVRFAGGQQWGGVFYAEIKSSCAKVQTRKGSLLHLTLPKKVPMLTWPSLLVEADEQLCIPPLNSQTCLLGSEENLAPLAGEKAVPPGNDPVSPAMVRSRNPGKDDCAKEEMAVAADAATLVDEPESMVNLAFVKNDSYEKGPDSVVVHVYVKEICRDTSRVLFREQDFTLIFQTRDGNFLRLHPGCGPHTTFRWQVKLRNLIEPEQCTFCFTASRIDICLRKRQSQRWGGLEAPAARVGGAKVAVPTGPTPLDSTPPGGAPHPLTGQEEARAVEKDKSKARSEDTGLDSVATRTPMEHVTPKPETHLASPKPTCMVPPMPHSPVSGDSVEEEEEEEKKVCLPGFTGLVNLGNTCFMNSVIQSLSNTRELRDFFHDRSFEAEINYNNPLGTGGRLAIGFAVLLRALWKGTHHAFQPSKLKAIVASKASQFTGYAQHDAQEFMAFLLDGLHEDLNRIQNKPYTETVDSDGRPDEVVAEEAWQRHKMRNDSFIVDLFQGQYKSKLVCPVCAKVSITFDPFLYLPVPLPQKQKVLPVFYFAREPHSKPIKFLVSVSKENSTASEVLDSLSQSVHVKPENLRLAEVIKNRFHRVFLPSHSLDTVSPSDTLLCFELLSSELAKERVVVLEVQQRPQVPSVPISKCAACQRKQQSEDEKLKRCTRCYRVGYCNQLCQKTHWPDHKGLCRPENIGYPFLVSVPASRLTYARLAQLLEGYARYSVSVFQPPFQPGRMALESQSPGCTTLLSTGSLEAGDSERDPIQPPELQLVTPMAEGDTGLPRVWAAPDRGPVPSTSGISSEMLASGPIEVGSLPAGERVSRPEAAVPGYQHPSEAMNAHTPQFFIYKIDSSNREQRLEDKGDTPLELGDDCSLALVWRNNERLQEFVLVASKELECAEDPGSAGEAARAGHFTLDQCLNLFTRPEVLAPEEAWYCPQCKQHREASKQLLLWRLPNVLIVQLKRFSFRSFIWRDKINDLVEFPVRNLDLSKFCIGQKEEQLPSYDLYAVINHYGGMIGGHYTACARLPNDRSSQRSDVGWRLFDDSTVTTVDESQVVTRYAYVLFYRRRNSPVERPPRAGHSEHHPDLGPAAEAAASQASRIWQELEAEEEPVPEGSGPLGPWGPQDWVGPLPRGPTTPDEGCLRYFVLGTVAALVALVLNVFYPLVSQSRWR
Outline: (§1)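 HEK293T lysate (495 µg per sample, in Tris/CHAPS/IGEPAL buffer with protease inhibitors) was exposed in triplicate for 3 h to fragment at 200 µM or to vehicle, then to Biotin-Ahx-Ub-VS at 0.5 µM final for 1 h. Labelled DUBs were enriched on NeutrAvidin, digested with LysC and trypsin, and analysed by diaPASEF LC-MS/MS. Spectronaut label-free quantities were normalised to the global median, and values are average log2 ratios of fragment over vehicle from an unpaired t-test. Only proteins with ≥2 unique peptides were used.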

USP24 = USP24 (UniProt Q9UPU5)
Sequence of USP24 (Q9UPU5 whole entry): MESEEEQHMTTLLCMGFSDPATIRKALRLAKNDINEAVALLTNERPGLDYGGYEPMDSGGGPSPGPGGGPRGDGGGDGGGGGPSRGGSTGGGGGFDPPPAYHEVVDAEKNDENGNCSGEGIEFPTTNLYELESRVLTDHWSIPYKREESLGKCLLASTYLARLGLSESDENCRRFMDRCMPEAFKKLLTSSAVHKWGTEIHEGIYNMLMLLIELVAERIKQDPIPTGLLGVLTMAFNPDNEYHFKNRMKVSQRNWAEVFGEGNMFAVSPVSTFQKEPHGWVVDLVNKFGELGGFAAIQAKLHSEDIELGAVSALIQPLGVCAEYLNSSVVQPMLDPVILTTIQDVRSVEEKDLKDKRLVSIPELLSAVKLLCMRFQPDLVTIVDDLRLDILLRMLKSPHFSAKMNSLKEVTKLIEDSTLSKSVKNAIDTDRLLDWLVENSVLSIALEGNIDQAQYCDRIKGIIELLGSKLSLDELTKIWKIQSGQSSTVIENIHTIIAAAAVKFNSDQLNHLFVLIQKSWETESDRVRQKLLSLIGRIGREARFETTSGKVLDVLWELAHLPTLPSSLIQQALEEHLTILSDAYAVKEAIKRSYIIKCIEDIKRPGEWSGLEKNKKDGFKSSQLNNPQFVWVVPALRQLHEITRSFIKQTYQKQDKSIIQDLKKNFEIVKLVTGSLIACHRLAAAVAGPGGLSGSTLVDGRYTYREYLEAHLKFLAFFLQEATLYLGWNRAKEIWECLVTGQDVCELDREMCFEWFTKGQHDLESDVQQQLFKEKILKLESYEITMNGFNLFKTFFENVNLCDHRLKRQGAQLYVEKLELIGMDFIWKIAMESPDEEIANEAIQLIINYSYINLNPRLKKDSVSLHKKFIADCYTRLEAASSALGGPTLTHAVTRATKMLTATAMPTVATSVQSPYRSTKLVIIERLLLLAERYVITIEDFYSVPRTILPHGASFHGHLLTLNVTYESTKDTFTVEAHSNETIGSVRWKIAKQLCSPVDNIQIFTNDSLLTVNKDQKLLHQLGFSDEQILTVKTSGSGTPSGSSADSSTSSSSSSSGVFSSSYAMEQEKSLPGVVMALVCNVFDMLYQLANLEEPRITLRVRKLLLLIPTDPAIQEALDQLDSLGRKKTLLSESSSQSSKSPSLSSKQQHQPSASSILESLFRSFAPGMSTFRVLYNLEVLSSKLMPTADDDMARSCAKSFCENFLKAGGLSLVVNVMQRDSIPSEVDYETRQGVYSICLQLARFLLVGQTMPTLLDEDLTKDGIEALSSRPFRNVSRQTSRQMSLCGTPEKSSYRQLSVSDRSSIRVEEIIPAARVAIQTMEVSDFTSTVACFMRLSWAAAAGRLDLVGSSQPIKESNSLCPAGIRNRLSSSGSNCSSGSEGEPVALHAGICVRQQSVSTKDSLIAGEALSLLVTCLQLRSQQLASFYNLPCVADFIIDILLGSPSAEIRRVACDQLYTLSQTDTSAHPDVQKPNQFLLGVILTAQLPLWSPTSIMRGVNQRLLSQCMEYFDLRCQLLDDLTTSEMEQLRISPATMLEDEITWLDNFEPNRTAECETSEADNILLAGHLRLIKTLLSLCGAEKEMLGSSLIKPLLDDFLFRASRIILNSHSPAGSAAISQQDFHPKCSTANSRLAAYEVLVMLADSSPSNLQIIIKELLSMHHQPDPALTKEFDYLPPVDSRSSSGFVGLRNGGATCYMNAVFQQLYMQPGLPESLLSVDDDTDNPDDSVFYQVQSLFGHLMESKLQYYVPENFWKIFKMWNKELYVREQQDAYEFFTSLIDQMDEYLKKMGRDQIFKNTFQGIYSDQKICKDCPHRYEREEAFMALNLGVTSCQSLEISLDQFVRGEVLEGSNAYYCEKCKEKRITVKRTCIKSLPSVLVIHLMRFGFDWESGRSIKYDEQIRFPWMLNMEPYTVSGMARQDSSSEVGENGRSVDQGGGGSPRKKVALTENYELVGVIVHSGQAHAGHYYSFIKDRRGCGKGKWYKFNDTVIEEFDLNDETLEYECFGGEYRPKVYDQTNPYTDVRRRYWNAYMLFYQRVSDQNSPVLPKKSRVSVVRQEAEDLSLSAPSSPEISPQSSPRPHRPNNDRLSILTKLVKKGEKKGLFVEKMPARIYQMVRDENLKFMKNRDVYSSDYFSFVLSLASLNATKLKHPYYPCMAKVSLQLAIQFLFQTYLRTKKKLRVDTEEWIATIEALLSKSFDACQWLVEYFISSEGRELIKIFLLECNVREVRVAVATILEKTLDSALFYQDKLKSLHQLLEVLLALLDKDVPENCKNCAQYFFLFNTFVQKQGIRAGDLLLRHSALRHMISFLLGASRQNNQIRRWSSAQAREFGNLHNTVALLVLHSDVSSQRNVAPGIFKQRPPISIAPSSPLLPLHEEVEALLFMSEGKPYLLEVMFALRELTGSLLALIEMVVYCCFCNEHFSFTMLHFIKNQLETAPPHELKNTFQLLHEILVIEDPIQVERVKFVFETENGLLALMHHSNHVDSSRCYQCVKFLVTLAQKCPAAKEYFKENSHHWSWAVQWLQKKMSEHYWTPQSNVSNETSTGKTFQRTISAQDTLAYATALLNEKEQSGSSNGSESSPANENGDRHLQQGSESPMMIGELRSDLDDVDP
Outline: as §1

USP25 = molecular target: T2, USP25 (UniProt Q9UHP3)
T2 sequence (whole entry): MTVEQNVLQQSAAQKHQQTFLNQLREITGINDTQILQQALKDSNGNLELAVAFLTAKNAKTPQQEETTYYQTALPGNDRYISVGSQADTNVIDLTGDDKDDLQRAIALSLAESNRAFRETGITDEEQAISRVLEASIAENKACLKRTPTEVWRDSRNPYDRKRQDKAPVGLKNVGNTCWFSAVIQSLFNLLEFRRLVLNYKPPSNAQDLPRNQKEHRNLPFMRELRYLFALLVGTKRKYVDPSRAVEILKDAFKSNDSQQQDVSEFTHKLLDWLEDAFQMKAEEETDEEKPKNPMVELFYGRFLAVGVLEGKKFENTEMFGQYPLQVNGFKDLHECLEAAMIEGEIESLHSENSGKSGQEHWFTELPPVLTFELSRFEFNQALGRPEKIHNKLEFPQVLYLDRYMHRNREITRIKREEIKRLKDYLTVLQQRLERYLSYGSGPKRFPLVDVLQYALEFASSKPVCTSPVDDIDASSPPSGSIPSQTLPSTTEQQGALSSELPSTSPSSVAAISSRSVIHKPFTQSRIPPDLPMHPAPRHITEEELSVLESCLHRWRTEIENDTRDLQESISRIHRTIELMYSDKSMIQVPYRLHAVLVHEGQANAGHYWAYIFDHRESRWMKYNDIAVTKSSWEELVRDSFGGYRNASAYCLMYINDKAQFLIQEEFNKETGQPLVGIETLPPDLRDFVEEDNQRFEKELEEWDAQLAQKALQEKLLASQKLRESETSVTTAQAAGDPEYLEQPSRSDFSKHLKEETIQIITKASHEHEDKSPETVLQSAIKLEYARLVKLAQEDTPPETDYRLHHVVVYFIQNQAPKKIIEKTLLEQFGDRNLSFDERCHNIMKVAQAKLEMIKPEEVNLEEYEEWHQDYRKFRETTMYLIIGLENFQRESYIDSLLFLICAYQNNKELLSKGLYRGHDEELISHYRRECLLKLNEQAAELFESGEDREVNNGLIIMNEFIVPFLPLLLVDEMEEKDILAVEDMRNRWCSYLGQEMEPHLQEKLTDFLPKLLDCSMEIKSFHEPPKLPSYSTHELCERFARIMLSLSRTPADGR
Outline: as §1

USP28 = molecular target: T3, USP28 (UniProt Q96RU2)
T3 sequence (whole entry): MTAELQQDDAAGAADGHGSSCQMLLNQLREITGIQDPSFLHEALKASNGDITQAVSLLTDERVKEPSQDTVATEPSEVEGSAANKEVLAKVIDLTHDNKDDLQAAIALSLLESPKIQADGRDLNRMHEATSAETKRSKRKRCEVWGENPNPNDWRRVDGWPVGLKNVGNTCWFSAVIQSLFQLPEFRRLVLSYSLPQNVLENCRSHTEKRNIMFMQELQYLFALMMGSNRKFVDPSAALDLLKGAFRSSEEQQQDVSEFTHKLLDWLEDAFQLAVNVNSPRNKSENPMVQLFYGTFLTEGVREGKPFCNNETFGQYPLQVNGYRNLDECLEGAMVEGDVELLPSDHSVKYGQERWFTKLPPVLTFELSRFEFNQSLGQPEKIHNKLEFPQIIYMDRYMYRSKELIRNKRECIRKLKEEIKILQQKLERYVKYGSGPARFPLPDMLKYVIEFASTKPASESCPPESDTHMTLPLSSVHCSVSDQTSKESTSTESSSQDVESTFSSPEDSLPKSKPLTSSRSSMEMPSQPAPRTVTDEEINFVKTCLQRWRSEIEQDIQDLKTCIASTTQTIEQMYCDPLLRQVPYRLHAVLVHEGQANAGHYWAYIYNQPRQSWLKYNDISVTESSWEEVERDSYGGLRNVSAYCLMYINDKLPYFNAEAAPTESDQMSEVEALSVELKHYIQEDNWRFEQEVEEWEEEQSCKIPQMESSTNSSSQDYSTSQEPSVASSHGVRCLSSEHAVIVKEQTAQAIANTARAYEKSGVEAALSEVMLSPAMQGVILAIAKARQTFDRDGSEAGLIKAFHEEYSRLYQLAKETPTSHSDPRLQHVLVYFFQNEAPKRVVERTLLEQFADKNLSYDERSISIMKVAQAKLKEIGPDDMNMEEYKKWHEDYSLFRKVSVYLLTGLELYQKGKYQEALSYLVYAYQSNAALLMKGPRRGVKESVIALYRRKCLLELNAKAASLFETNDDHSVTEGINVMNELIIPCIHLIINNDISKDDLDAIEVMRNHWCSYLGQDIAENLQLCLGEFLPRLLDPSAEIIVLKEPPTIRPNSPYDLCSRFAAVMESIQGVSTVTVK
Outline: as §1

Measured: log2 ratio of Biotin-Ahx-Ub-VS probe labelling

COc1ccc(CN(C)C(=O)CCl)cc1
inactive: USP19 -0.211 | USP24 -0.564 | USP25 -0.245 | USP28 -0.499
